# The panel holds about 83,000 compounds, 20% with a hit somewhere; the sample as a whole holds those more often.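 A percent growth of 40 corresponds to 60% growth inhibition; 0 means no net growth; -100 means all cells died. Active threshold: below 10.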 A number with no mark means an inactive call. Calls of active or inactive are those of the source.
# System: MDA-MB-468 breast
# Assay: NCI-60 one-dose screen, 48 h (100 = growth as untreated, 0 = no growth, -100 = all killed)
# Conditions: 10 µM unless noted
row,Compound,growth
1,CCn1c2c(c3ccccc31)SC1c3cccn3CCN1C2=S (centres undefined),-1.66% (active)
2,c1ccc(-c2nn(-c3ccccc3)[n+](-c3cccc4ccccc34)n2)cc1,-20.4% (active)
3,CC(C)(C)CC(C)(C)n1nnnc1C(Nc1nccs1)c1cc2cccc3ccc4cccc1c4c32 (centres undefined),-33.3% (active)
4,COc1cc(Nc2cc(O)c3c(=O)cc(-c4ccccc4)oc3c2)cc(OC)c1,11.7%
5,COc1ccc(-c2csc(NC(=O)Nc3nc(-c4ccc(OC)cc4)cs3)n2)cc1,47.3%
6,COc1ccc(-n2nc(C(=O)NCC(=O)O)nc2-c2ccccc2)cc1,115%
7,COc1cc(-c2nc(Nc3nc4ccccc4s3)[nH]c(=O)c2C#N)cc(OC)c1O,105%
8,CSC(=N\N=C\c1ccc(N(C)C)cc1)/N=C/N(C)C,83.5%
9,S=C(S)NCCc1c[nH]c2ccccc12,98.6%
10,COc1ccc(/C(=C(\c2ccccc2)[N+](=O)[O-])c2ccc(OCCN3CCCC3)cc2)cc1,68.1%
11,O=C(O)C[C@H](O)C[C@H](O)/C=C/c1c(C2CC2)nc2ccccc2c1-c1ccc(F)cc1,75.1%
12,COC(=O)CCc1cc(O)c2c(c1)[C@@H](C(=O)OC)[C@H](c1ccc(O)c(O)c1)O2,83.4%
13,O=C(Nc1ccccc1)c1sc(-c2cccc(C(F)(F)F)c2)cc1O,92.3%
14,CSC1=C(N)C(=O)c2[nH]cc(CO)c2C1=N,-73.5% (active)
15,CCCCCCOc1ccc(C(=N)N(CCCC)CCCC)c2ccccc12,-82.3% (active)
16,Cc1ccncc1C(=O)O,101%
17,Cc1cc(C)cc(Nc2ccc([N+](=O)[O-])c(NCCN3CCOCC3)n2)c1,20.8%
18,CCCCC1Nc2nc(SC)n(C)c(=O)c2CN(Cc2ccccc2)C1=O (centres undefined),101%
19,NC(=O)c1cc(Br)ccc1NC(=O)/C=C/c1ccccc1,27.8%
20,CCOC(=O)C1=CSC2=NC3=C(CCC/C3=C\c3cc(OC)c(OC)c(OC)c3)C(c3cc(OC)c(OC)c(OC)c3)N12 (centres undefined),33.8%
21,COc1ccc(S(=O)(=O)NCCNc2nccc(-c3c(-c4cccc(N)c4)nc4sccn34)n2)cc1,88.5%
22,c1ccc(-c2nnn(-c3ccccc3)n2)cc1,111%
23,Cn1c(=O)c2[nH]c(SC/C(=N/O)c3ccc(Br)cc3)nc2n(C)c1=O,47.1%
24,Cc1cc2cc3ccc(N(C)C)cc3nc2cc1N,-56.8% (active)
25,COc1ccc(C(=O)c2cc(C)c(OC)c(C)c2)c(OC)c1NC(C)=O,12.4%
26,Cc1cc([N+](=O)[O-])c(C)cc1C(=O)O,109%
27,COc1ccccc1/C=C1\Oc2cc(OCCN3CCC(Cc4ccccc4)CC3)ccc2C1=O,76.4%
28,Cc1ccc(C)c2c1sc1nc3nc4sc5ccccc5n4c(=N)c3c(=O)n12,88.7%
29,CC(C)[C@@]12C[C@@H](OC(=O)C3CO3)[C@@](C)(O1)[C@@H]1CC[C@@H](C)[C@H]1[C@@H]2OC(=O)/C=C/c1ccccc1 (some centres undefined),95.4%

# Reference: PubChem BioAssay (NCI)
